# Screens as filed in PubChem.
# FMDV antiviral – antivirals against foot and mouth disease virus | FMDV antiviral cell-based qHTS | 410,000 tested, 1.2% active | Potency, µM (top dose mostly 57.9 µM), for the others: top-dose activity change, negative = inhibition, usual class: inhibitors; calls by dose curve; tested in HEK293T cells; further: read-out not given here; potency means the concentration at half of the fitted maximal effect; on the % scale 0 is the no-effect control and ±100 the full control effect; nearly all actives have a fitted effect of over 45% in size
# MARV entry inh – blocks Marburg virus binding to or entry into cells. Marburg virus pseudotyped entry inhibition, cell reporter. Potency, µM (highest dose often 37.8 µM), without a hit: at the highest dose activity change, negative = inhibition, usual class: inhibitors. 300,000 tested, 1.8% active. AID 540276; calls by dose curve; tested in HEK293 cells; further: potency means the concentration at half of the fitted maximal effect; on the % scale 0 is the no-effect control and ±100 the full control effect
# HCMV inh – inhibitors of human cytomegalovirus; HFF cells, HCMV-luciferase reporter, 72 h; stronger effect = lower value; activity change, negative = inhibition, % at 57.5 µM; 410,000 tested, 4.5% active; AID 1259415; in the data active means activity change below about -60%; inconclusive means no clear call, values can overlap the other calls; inactive means above about -39%; further: on the % scale 0 is the no-effect control and ±100 the full control effect
#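 After 16 h attachment at 37C, HFF cells received test compound and HCMV-luciferase (1 PFU/cell); reporter luminescence read 72 h later, data normalized against buffer-only and known inhibitor Salinomycin.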
# SARS PLP yeast – SARS-CoV PLP inhibition in yeast; S. cerevisiae expressing SARS-CoV PLpro, growth rescue; Potency, µM (titrated, usually from 32.9 µM), for the others: top-dose activity, positive = growth rescue, actives largely listed as activators; 330,000 tested, 0.19% active; AID 485353; calls by dose curve; further: potency means the concentration at half of the fitted maximal effect; 0% is about no effect; nearly all actives have a fitted effect of over 55% in size
# HCV inh – blocks hepatitis C virus | Potency, µM (highest dose often 41.8 µM), without a hit: top-dose activity change, negative = inhibition, actives largely listed as inhibitors | Huh7.5.1 HCVcc-Cre infection, luciferase reporter, 44 h | AID 651820 | 340,000 tested, 3.4% active; active means well fitted inhibition curve with a large enough effect; inconclusive means small, poorly fitted or top-dose-only effect, or another doubt; inactive means no such curve, though single readings can be large or run the other way; further: potency means the concentration at half of the fitted maximal effect; on the % scale 0 is the no-effect control and ±100 the full control effect
#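 1,000 cells/well; 4 h culture; + compound; + HCVcc-Cre (~0.5 moi); 44 h; luciferase substrate, RT 15 min; read 15 sec.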
# Lassa entry inh – inhibitors of Lassa virus binding or cell entry | AID 540256 | Lassa virus pseudotype entry inhibition, cell reporter | Potency, µM (series often up to 37.9 µM), for the others: at the highest dose activity change, negative = inhibition, actives largely listed as inhibitors | 300,000 tested, 1.2% active; calls by dose curve; tested in HEK293 cells; further: potency means the concentration at half of the fitted maximal effect; on the % scale 0 is the no-effect control and ±100 the full control effect; nearly all actives have a fitted effect of over 50% in size
# Active calls of the source: *; u = inconclusive; x = no result shown; ! = not confirmed by another sample; [ ] = another dose, or the depositor's remark. Compounds with a hit are over-represented: about 8% of the library has one in this group of screens.
SMILES,FMDV antiviral,MARV entry inh,HCMV inh,SARS PLP yeast,HCV inh,Lassa entry inh
CC(=O)Nc1ccccc1OCc1cc(=O)n2c3c(sc2n1)CCCC3,u,10%[46.1 µM],-10,x,x,17%[46.1 µM]
COc1cc(NC(=O)c2ccc(NC(=O)N3CCSc4ncccc43)cc2)cc(OC)c1,u,x,0,x,x,15%[46.1 µM]
CS(=O)(=O)Nc1ccc([N+](=O)[O-])cc1Oc1ccccc1,u,u,35,16%,3%[8.37 µM],0.016µM*!
O=C(c1ccc(CSc2nc3ccncc3[nH]2)cc1)N1CCCCCC1,u,x,u,0%,-29%,x
Cc1nn(S(=O)(=O)c2ccc(C(C)C)cc2)c(C)c1S(=O)(=O)N1CCCCCC1,-9%,x,8,x,x,-2%[46.1 µM]
CCC(NC(=S)NCc1ccc(F)cc1)c1ccc(C(C)C)cc1 (centres undefined),-21%,x,-97*,1%,u,x
CCOC(=O)c1cc(NC(=O)c2ccc(C)cc2)c(=O)n2c1oc1ccc(Cl)cc12,-1%,u,-3,x,x,-13%[46.1 µM]
C=CCN(c1ccccc1OC)S(=O)(=O)c1ccc(Cl)c(C(=O)Nc2ccc(N3CCOCC3)cc2)c1,-6%,u,-17,0%,u,u
COC(=O)c1cc(NC(=O)c2c(C)noc2C)ccc1N1CCOCC1,11%,u,5,-5%,8%,6%[46.1 µM]
CC(C)(C)c1cc([N+](=O)[O-])cc(C(C)(C)C)c1O,u,6.5µM*,-100*,-18%,10µM*,16µM*
CCc1nc2c(OCCC3CCCCC3)cccn2c1N(C)C(=O)CC(C)C,u,x,47,x,x,x
Cc1ccccc1OCC(O)CN (centres undefined),9%,19%,-21,0%,18%,5%
CC(C)Sc1cc(N2CCOCC2)nc(-c2ccccc2)n1,u,-24%,u,-2%,13µM*,2%
Cc1noc(/C=C/c2ccco2)c1S(=O)(=O)N1CCC(C(=O)Nc2ccc(F)c(Cl)c2)CC1,u,0%[46.1 µM],-84*,x,x,-12%[46.1 µM]
Cc1ccc(C(=O)c2c3ccc([N+](=O)[O-])cc3[n+]([O-])n2CCCC(N)=O)cc1,16%,x,-19,-4%,10µM*,x
O=C(NC1CCC(n2cc(C(=O)NC3CC3)nn2)CC1)C(=O)c1ccccc1 (centres undefined),-11%,x,x,x,x,x
COc1cccc(NC(=O)Nc2cnccn2)c1,69%,23%[46.1 µM],-69*,-1%,-11%,-8%
Cc1ccc(-n2nc3c(N4CCCC(C(=O)NCc5ccccc5C)C4)nnc(C)c3c2C)cc1 (centres undefined),11%,x,-64*,x,x,-3%[46.1 µM]
CN(Cc1ccc(OC(F)F)cc1)C(=O)c1ccccc1Sc1ccccc1C#N,-17%,u,-69*,x,u,u
CN(CC(=O)Nc1cccc(F)c1)C(=O)c1ccc(N2CCCC2)c([N+](=O)[O-])c1,-9%,-30%[46.1 µM],-61*,-2%,u,-7%
COC(=O)N1C(C)=Cc2ccccc2C1CC(C)=O (centres undefined),x,-9%[14.2 µM],x,x,x,x
CC(=O)c1c(O)n(-c2cccc(Cl)c2)c(=O)[nH]c1=O (tested in a mixture with another compound),-25%,6%,6,1%,2%,23%
CCOC(=O)CC(=O)CSc1nc(C)cc(C)c1C#N,0%,0%[46.1 µM],0,1%,5%,-2%
O=[N+]([O-])c1ccc(N/N=C2\CC3CC=CC23)c([N+](=O)[O-])c1 (centres undefined),u,0%[46.1 µM],27,3%,11µM*,-16%
CCCCCn1c(SCc2ccncc2)nc2cc(C(=O)NCc3ccco3)ccc2c1=O,u,-5%,-38,-8%,14µM*,-6%
SMILES,FMDV antiviral,MARV entry inh,HCMV inh,SARS PLP yeast,HCV inh,Lassa entry inh
COC(=O)c1c(C)noc1-c1ccc(Cl)cc1,5%,x,-64*,-8%,22%,x
COc1cc(CN2C(=O)CC[C@@H]3CN(Cc4ccccn4)CC[C@@H]32)cc(OC)c1OC,-4%,x,x,x,x,x
Cc1cc(C)c(N(Cc2ccccc2)S(=O)(=O)c2ccc(OCCNC(=O)c3cc4ccccc4o3)cc2)c(C(=O)NO)c1,0%,x,x,x,x,x
N#C/C(=C/c1ccc(N2CCCCC2)o1)C(=O)Nc1ccc(Cl)cc1,48%,3%,24,5%,u,u
COc1ccccc1/C=C/C(=O)c1ccc(Cl)cc1,-30%,13%,14,-12%,u,4%
COc1ccccc1-c1nc(SCC(=O)NCc2ccccc2)c2c(=O)n(C)c(=O)n(C)c2n1,-16%,x,0,x,x,-3%[46.1 µM]
O=C(CSc1nccn1Cc1ccco1)Nc1ccc(OC(F)(F)F)cc1,42%,x,62,x,x,-16%[46.1 µM]
Cc1ccccc1C(=O)N1CCN(c2ccc(NC(=S)NC(=O)c3ccco3)cc2)CC1,25µM*,x,-87*,-10%,6%,x
Cc1c(CN2CCC(CO)(CCOc3ccccc3)CC2)[nH]c2c(Cl)cccc12,-26%,x,-25,-1%,14µM*,x
COc1ccc2c(c1)c1ncn(Cc3ccco3)c(=O)c1n2C,-20%,u,-81*,2%,11µM*,-14%
Oc1c(C(c2ccccc2)N2CCC3(CC2)OCCO3)sc2nc(-c3ccco3)nn12 (centres undefined),11%,x,14,x,x,1%[46.1 µM]
O=[N+]([O-])c1cccc(-c2cc(-c3cc(Br)ccc3O)[nH]n2)c1,28µM*,u,u,-24%,10µM*,u
COc1ccccc1N1CCN(C(=O)c2cnc(N3CCCCC3)c3ccccc23)CC1,u,x,-37,x,x,u
Cc1ccc2c(c1)C(=O)C(=O)N2Cc1ccc(C(F)(F)F)cc1,-22%,x,u,-9%,u,x
CCN(CC)S(=O)(=O)c1ccc(S(=O)(=O)N(Cc2ccccn2)Cc2ccco2)cc1,x,-12%,-23,3%,10µM*,u
COc1ccc(CNC(=O)C(C)n2ccc3cc(S(=O)(=O)N4CCCCCC4)ccc32)cc1 (centres undefined),-21%,x,-9,3%,6.3µM*,x
COc1cc2nc(NCCc3ccc(Cl)cc3)n3nc(-c4ccccc4)nc3c2cc1OC,-17%,5%[46.1 µM],-4,x,x,x
Oc1ccc(/C(Cc2ccc3ccccc3n2)=N\Nc2ccccc2)c(O)c1,13%,u,58,0%,u,u
CCc1nn(C(C)C(=O)Nc2cccc(C)c2C)c(=O)c2cc3occc3n12 (centres undefined),2%,-24%,-35,9%,11µM*,2%
COc1ccccc1CN1CC(C(=O)NCCN(C)CCc2ccccc2)CCC1=O (centres undefined),13%,u,-25,-3%,4%,5.6µM*
CC(=O)c1ccc(NC(=O)c2nc(-c3ccccc3)n(-c3ccccc3Cl)n2)cc1,-23%,-26%[46.1 µM],-21,x,x,-2%[46.1 µM]
